From PubChem BioAssay (NCATS)
Results filed as inconclusive are left out. Entries that show only a call come without a potency. Calls of active or inactive are those of the source. The call rests on the fitted dose curve; in most records, active means well fitted inhibition curve with a large enough effect; inconclusive means small, poorly fitted or top-dose-only effect; inactive means flat fitted curve, though single readings scatter.

The molecules below were run on CRL-7250 (assay: qHTS assay to identify novel small-molecules to repurpose for Merkel cell carcinoma treatment (AID 1296009; further: nearly all actives have a fitted effect of over 60% in size)). Settings: MCC and control cell lines, CellTiter-Glo viability, 72 h; series mostly up to 92 µM.
Method in brief: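 Cells exposed to NPC (8-point) and MIPE (11-point) compound dilutions for 72 hr at 37 degree celsius; viability read by CellTiter-Glo luminescence, normalized to no-cell and DMSO in-plate controls.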

SMILES	Potency
CCNC(=O)Nc1ccc(Oc2ncnc(N)c2C=NOC)cc1Cl	inactive
O=C(O)[C@H](CC(=O)N1C[C@@H]2CCCC[C@H]2C1)Cc1ccccc1	inactive
CC1C(=O)OC2C(O)C34C5CC(C(C)(C)C)C36C(OC(=O)C6O)OC4(C(=O)O5)C12O (stereo not drawn)	inactive
CCOC(=O)N1CCN([N+]([O-])=NOc2cc(ON=[N+]([O-])N3CCN(C(=O)OCC)CC3)c([N+](=O)[O-])cc2[N+](=O)[O-])CC1	inactive
CCOC(=O)O[C@]1(C(=O)OCCl)CC[C@@H]2[C@H]3CCC4=CC(=O)C=C[C@]4(C)[C@@H]3[C@@H](O)C[C@@]21C	inactive
O=C1Nc2ccc(I)cc2C1=Cc1cc(Br)c(O)c(Br)c1	inactive
O=C(C[C@@H]1CC=CCCC(=O)O[C@H](c2ccccc2)CNC1=O)NCc1ccc(Cl)cc1	inactive
CON=C(C(=O)N[C@@H]1C(=O)N2C(C(=O)OCOC(=O)C(C)(C)C)=C(C=Cc3scnc3C)CS[C@H]12)c1csc(N)n1	inactive
C=CC[N+]1([C@H]2C[C@H]3[C@@H]4CC[C@H]5C[C@H](O)[C@@H](N6CCOCC6)C[C@]5(C)[C@@H]4CC[C@]3(C)[C@H]2OC(C)=O)CCCC1	inactive
C=C[C@@H]1CN2CCC1C[C@@H]2C(O)c1ccnc2ccc(OC)cc12 (stereo partly drawn)	inactive
O=C(CS(=O)Cc1ccco1)NCC=CCOc1cc(CN2CCCCC2)ccn1 (stereo not drawn)	inactive
CC(=O)C1=C(O)C=C2Oc3c(C(C)=O)c(O)c(C)c(O)c3C2(C)C1=O (stereo not drawn)	inactive
COc1ccc(-c2coc3cc(O)ccc3c2=O)cc1	inactive
